# The supplement of paper PMC9694430
# What was measured:
# Assay in all cases: thermal shift delta Tm vs DMSO control; higher = stronger stabilization (binding)
# Settings in all cases: 12.5 µM; protein concentration 2 µM
# [1] = test system: LOC_OS01G01410-cb001
# Method in brief: (§1)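 The melting temperature shift given here is a triplicate mean, measured against protein that received only DMSO. Melting temperatures came from Boltzmann fits of differential scanning fluorimetry data on E. coli-expressed, purified rice kinase domain constructs. Each 19.5 μl well contained 2 μM kinase, 100 mM potassium phosphate pH 7.5, 150 mM NaCl, 10% glycerol, 5 × SYPRO Orange and compound in DMSO. Plates were scanned from 25°C to 95°C at 0.05°C/s.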
# [2] = test system: LOC_OS01G02750-cb003
# Method in brief: as §1
# [3] = test system: LOC_OS01G10900-cb004
# Method in brief: as §1
# [4] = test system: LOC_OS01G13800-cb001
# Method in brief: as §1
# [5] = test system: LOC_OS01G14860-cb001
# Method in brief: as §1
# [6] = test system: LOC_OS01G21960-cb002
# Method in brief: as §1
# [7] = test system: LOC_OS01G39600-cb002
# Method in brief: as §1
# [8] = test system: LOC_OS01G48390-cb002
# Method in brief: as §1
# [9] = test system: LOC_OS01G51400-cb002
# Method in brief: as §1
# [10] = test system: T1, LOC_OS01G52050-cb004
# T1 sequence (whole entry): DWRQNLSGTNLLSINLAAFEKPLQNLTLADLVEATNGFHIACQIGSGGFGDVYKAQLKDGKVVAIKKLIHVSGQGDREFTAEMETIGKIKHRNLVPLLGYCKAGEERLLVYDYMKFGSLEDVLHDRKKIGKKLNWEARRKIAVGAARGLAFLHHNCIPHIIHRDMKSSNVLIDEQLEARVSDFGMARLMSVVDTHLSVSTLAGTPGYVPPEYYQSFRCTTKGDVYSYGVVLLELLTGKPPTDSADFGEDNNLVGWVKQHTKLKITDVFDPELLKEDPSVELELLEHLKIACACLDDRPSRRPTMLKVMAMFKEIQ
# Method in brief: as §1
# [11] = test system: LOC_OS01G57100-cb003
# Method in brief: as §1
# [12] = test system: LOC_OS01G60330-cb001
# Method in brief: as §1
# [13] = test system: LOC_OS01G60700-cb002
# Method in brief: as §1
# [14] = test system: LOC_OS01G63280-cb003
# Method in brief: as §1
# [15] = test system: LOC_OS01G67340-cb003
# Method in brief: as §1
# [16] = test system: LOC_OS01G70970-cb002
# Method in brief: as §1
# [17] = test system: LOC_OS02G07810-cb001
# Method in brief: as §1
# [18] = test system: LOC_OS02G08530-cb003
# Method in brief: as §1
# [19] = test system: LOC_OS02G14120-cb001
# Method in brief: as §1
# [20] = test system: LOC_OS02G17970-cb001
# Method in brief: as §1
SMILES,thermal shift delta Tm [1] [°C],thermal shift delta Tm [2] [°C],thermal shift delta Tm [3] [°C],thermal shift delta Tm [4] [°C],thermal shift delta Tm [5] [°C],thermal shift delta Tm [6] [°C],thermal shift delta Tm [7] [°C],thermal shift delta Tm [8] [°C],thermal shift delta Tm [9] [°C],thermal shift delta Tm [10] [°C],thermal shift delta Tm [11] [°C],thermal shift delta Tm [12] [°C],thermal shift delta Tm [13] [°C],thermal shift delta Tm [14] [°C],thermal shift delta Tm [15] [°C],thermal shift delta Tm [16] [°C],thermal shift delta Tm [17] [°C],thermal shift delta Tm [18] [°C],thermal shift delta Tm [19] [°C],thermal shift delta Tm [20] [°C]
O=c1sn(-c2cccc3ccccc23)c(=O)n1Cc1ccccc1 [Tideglusib],0.61,-1.04,-0.23,0.16,0.15,0.39,1.37,0.44,0.24,0.37,1.25,0.51,1.08,0.25,0.24,-0.22,0.81,0.5,-0.01,1.3
CCCCNc1ncc(C(=O)NCc2ccc(-n3ccnc3)cc2)c(NC2CCC(O)CC2)n1 (stereo not given),3.78,2.44,0.58,-0.06,4.73,1.72,2.74,2.96,0.43,7.56,2,9.72,1.49,0.72,10.2,4.54,0.76,4.03,7.7,1.08
NC1(Cc2ccc(Cl)cc2)CCN(c2ncnc3[nH]ccc23)CC1,0.45,0.58,-0.03,0.07,1.34,0.89,0.46,3.31,0.45,0.94,2.25,2.06,0.71,0.51,0.58,0.53,0.47,1.24,1.88,0.79
COc1cc(Nc2ncc(F)c(Nc3ccc4c(n3)N(COP(=O)(O)O)C(=O)C(C)(C)O4)n2)cc(OC)c1OC [Fostamatinib (R788)],1.98,-0.16,0.33,-0.55,4.38,3.63,9.1,0.22,0.49,6.23,4.42,6.53,0.92,0.09,1.18,3.04,0.54,3.76,11,0.23
COc1cc(OC)c(C=C2C(=O)Nc3ccccc32)c(OC)c1,0.16,0.24,1.24,0.46,0.32,0.88,0.01,0.22,0.14,-0.14,1.44,0.76,0.97,-0.13,0.36,0.32,0.32,0.7,0.94,0.65
COc1cc(Nc2ncc(F)c(Nc3ccc4c(n3)NC(=O)C(C)(C)O4)n2)cc(OC)c1OC [R406 (free base)],0.61,1.68,0.13,0.48,5.16,4.15,5.87,0.31,0.55,8.56,5.12,8.58,0.44,0.7,1,3.16,2.03,4.18,13,0.86
O=C(c1ccc(/C=C/c2n[nH]c3ccccc23)cc1)N1CCNCC1,5.18,3.06,1.43,-0.18,1.8,2.42,5.76,5.36,1.16,7.26,1.7,11.6,0.48,0.98,4.9,6.89,0.73,4.1,7.17,0.42
C[C@@H](Oc1ccc2[nH]nc(/C=C/c3cnn(CCO)c3)c2c1)c1c(Cl)cncc1Cl,5.27,7.14,7,-0.36,5.34,3.51,9.68,4.56,0.89,11.2,2.21,7.79,0.64,7.65,12.6,12.2,0.37,5.56,15,-0.09
COc1ncc(-c2cc(-c3ncc(CN4C[C@@H](C)O[C@@H](C)C4)o3)c3cn[nH]c3c2)cc1NS(C)(=O)=O,0.55,3.05,-0.41,-0.09,-0.11,0.43,0.15,0.01,0.34,-0.19,1.25,1.42,1.12,0.17,1.4,0.12,0.69,0.78,-0.2,0.21
C=CC(=O)Nc1cccc(Nc2nc(Nc3ccc(OCCOC)cc3)ncc2F)c1,3.05,0.97,1.01,-0.85,3.77,2.29,-1.51,1.44,0.59,3.59,1.56,8.86,1.84,0.22,0.42,1.81,0.8,3.49,9.32,0.13
Cc1ccc(S(=O)(=O)/C=C/C#N)cc1,-0.23,-1.35,-0.53,-0.18,-0.19,0.75,-1.97,2.88,0.21,-1.44,3.66,-1.26,-1.01,-3.09,-0.5,-2.73,0.83,1.24,-1.26,0.99
Nc1ncnc2n[nH]c(Nc3ccc(F)cc3)c12,1.74,1.17,1.94,-0.28,0.76,1.31,2.02,1.2,0.33,1.46,1,1.15,0.86,3.22,0.86,0.93,0.46,1.06,3.5,0.76
Cc1ccccc1CN1C2=NCCN2C(=O)C2=C1CCN(Cc1ccccc1)C2 [TIC10 Analogue],0.06,2.43,0.31,-0.07,0.07,0.85,-3.24,0.44,0.5,-0.27,1.53,0.24,1.04,0.12,-0.3,0.36,0.85,1.02,-0.11,0.86
